Test results: the OligoGym collection

Biological target: NELL2
Assay: pooled miR-30 sensor sort-seq; sequence = guide strand
Details: shRNA
Note: reference of the scale not given here.

Row | Sequence | sensor-assay potency score (higher = more potent)
1 | TTGTGATACACTCATCATGTTC | -1.15
2 | TAGAGTTTCACACTGGATGGTT | 0.431
3 | TAACCTTTACAAACTTTGCAAC | -0.975
4 | TCGACAGCTACAAACAGCCCTG | -0.27
5 | TAAAATATCCTGTAGCTCCATG | -0.475
6 | TAAGACGTCAATCTGTAGGGAA | 0.711
7 | TTACAAACTTTGCAACAGCTGT | -0.672
8 | TGTCACATTGAACAAAACCATC | -1.67
9 | TTTCACAATAGCACTGATCCAA | 0.272
10 | TTGCATGTCGTTCCATTCCCTG | -1.03
11 | TTATTTCTCTGTCCTAGCCAAA | -1.55

Biological target: NETO2
Assay: as above
Details: shRNA

Row | Sequence | sensor-assay potency score (higher = more potent)
12 | TTCTTTGACGTGGAGCAGCTTC | -0.587
13 | TTGCTCGAAATCCCAGTCCTTC | -0.463
14 | TAAATGAATATTTTGCTCGAAA | -0.895
15 | TTGTTTTCTCCTCTTGTTCTAC | -0.539
16 | TAACAACACTTTGAGGACCGAG | -0.0442
17 | TAATCCACATGAATCTCCCTGT | 0.411
18 | TTAATCCACATGAATCTCCCTG | 0.06
19 | TTTCAATAGAACTGCTTCCATC | -1.24
20 | TTGACGTGGAGCAGCTTCCAAA | -1.08
21 | TTATTAACAACACTTTGAGGAC | -0.45
22 | TTAACATATATAGACTGCCTGA | -0.881
23 | TTGATAATCTAGGAACCTCAAA | -1.24

Biological target: NEURL2
Assay: as above
Details: shRNA

Row | Sequence | sensor-assay potency score (higher = more potent)
24 | ATCGGGCAGAGAAAACTCGGGA | -0.832
25 | TGTGGAAGCAAACACGTCCACC | -1.66
26 | TATGGTTCCACGAGGAGGGTTG | -0.457
27 | TTTATTTCTGGTCTTGGCTGGC | -0.107
28 | TCTTTGTGGAAGCAAACACGTC | -1.58
29 | AAACACGTCCACCACCGCGTAG | -1.26
30 | TTCTCCTCGATCTCGACCAGGA | -0.684
31 | TTGTGGAAGCAAACACGTCCAC | -0.451
32 | ATGATGTGCATGTCGGCCGTGC | -0.877
33 | TAGGCGGCACAGAGTCTGCAGG | -1.34
34 | TTTCTCCTCGATCTCGACCAGG | -0.592

Biological target: NEUROD6
Assay: as above
Details: shRNA

Row | Sequence | sensor-assay potency score (higher = more potent)
35 | TTCTCTAGAAAACTTTCTGCAC | -0.894
36 | TTTGTTGTCTTTTTTTTCCTAA | -0.154
37 | TTGTCTTAATTAGACAGGGGAG | -1.08
38 | TAATTCATCTTGCATTGTGAGA | -0.914
39 | TCAGAAACTAGTAAACACCTTA | 0.248
40 | TAAGTTGTCCAGAGCGTCGTTG | -0.475
